Assay results from PubChem BioAssay (Tox21).
Results filed as inconclusive are left out. Calls of active or inactive are those of the source. Unless noted, calls come from the whole dose curve; as a rule, active = well fitted curve in the direction sought with a large enough effect in the repeat runs; inconclusive = weak or mixed curves; inactive = no such curve, though single readings can be large; an effect the other way counts as inactive or inconclusive.

How the values were obtained:
[1] = qHTS assay to identify small molecule agonists of the vitamin D receptor (VDR) signaling pathway - cell viability counter screen (AID 743224); note: series mostly up to about 63 µM; % is set by controls: 0 for no effect and ±100 for the full control effect; nearly all actives have a fitted effect of over 50% in size
How it was run: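 Viability is measured in the same wells as the VDR-bla reporter assay: after 16 h compound treatment and 2 h substrate loading, CellTiter-Glo is added and luminescence read 30 min later.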

[2] = qHTS assay to identify small molecule antagonists of the vitamin D receptor (VDR) signaling pathway - cell viability counter screen (AID 743225); note: % is set by controls: 0 for no effect and ±100 for the full control effect; nearly all actives have a fitted effect of over 50% in size
How it was run: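 Cytotoxicity toward the VDR-bla HEK 293T line was scored by ATP-based CellTiter-Glo luminescence, read in the wells already used for the beta-lactamase readout after 16 h compound treatment under 3 nM 1-alpha,25-dihydroxyvitamin D3 stimulation.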

[3] = qHTS assay to identify small molecule agonists of the NFkB signaling pathway - cell viability counter screen (AID 1159515; calls by dose curve; note: series mostly up to about 61 µM; % is set by controls: 0 for no effect and ±100 for the full control effect; nearly all actives have a fitted effect of over 55% in size)
How it was run: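 Multiplexed viability readout: after the 5 hr compound exposure and 1.5 hr FRET substrate step, CellTiter-Glo reagent went into the same NFkB-bla ME-180 wells; ATP luminescence was measured after 30 min at room temperature.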

[4] = qHTS assay to identify small molecule agonists of the endoplasmic reticulum stress response signaling pathway - cell viability counter screen (AID 1159517; calls by dose curve;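 note: HeLa cells carrying an ER stress response element beta-lactamase reporter; series mostly up to about 61 µM; % is set by controls: 0 for no effect and ±100 for the full control effect; nearly all actives have a fitted effect of over 50% in size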)
How it was run: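 HeLa cells carrying an ESRE-driven beta-lactamase reporter receive compound for 5 hr at 37 C. Cell viability is then gauged with CellTiter-Glo by luminescence, 30 min at room temperature.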

[5] = qHTS assay to identify small molecule antagonists of the retinoid-related orphan receptor gamma (ROR-gamma) signaling pathway - cell viability counter screen (AID 1159520); note: % is set by controls: 0 for no effect and ±100 for the full control effect; nearly all actives have a fitted effect of over 50% in size
How it was run: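 Cytotoxicity was read from cellular ATP (CellTiter-Glo luminescence) after 16 hr at 37 C with 1 uM doxycycline induction. The inducer was added 2 hr after compound transfer to Tet-on ROR gamma CHO cells.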

[6] = molecular target: Nuclear receptor ROR-gamma (Homo sapiens) (UniProt P51449); experiment: qHTS assay to identify small molecule antagonists of the retinoid-related orphan receptor gamma (ROR-gamma) signaling pathway (AID 1159521; note: nearly all actives have a fitted effect of over 50% in size; note: potency is the fitted concentration of half-maximal effect)
How it was run: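 Readout: ONE-Glo luciferase luminescence, 30 min at room temperature. System: Tet-on RORγ CHO, RORE-LUC. Sequence: compound 2 h, doxycycline 1 uM final, 16 h at 37 C.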

[7] = qHTS assay to identify small molecule agonists of the AP-1 signaling pathway - cell viability counter screen (AID 1159525; calls by dose curve; note: nearly all actives have a fitted effect of over 55% in size)
How it was run: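 Luminescent ATP readout (Cell Titer Glo, 30 min RT), normalised to DMSO and tetra n-octyl ammonium bromide controls. Cells were ME-180 AP-1-bla in 0.5% dialyzed FBS Opti-MEM, with a 5 h, 37 °C compound exposure.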

[8] = qHTS assay to identify small molecule agonists of the AP-1 signaling pathway (AID 1159526; calls by dose curve; note: % is set by controls: 0 for no effect and ±100 for the full control effect)
[9] = qHTS assay to identify small molecule agonists of the RXR signaling pathway - cell viability counter screen (AID 1159529)
How it was run: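 Tox21 10K compounds were tested for cytotoxicity against GeneBLAzer RXR-alpha HEK 293T cells grown in 2% charcoal-stripped FBS. Exposure lasted 16 hr at 37 C, 5% CO2; viability read by CellTiter-Glo luminescence.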

[10] = qHTS assay to identify small molecule antagonists of the retinoid acid receptor (RAR) signaling pathway - cell viability counter screen (AID 1159551); note: % is set by controls: 0 for no effect and ±100 for the full control effect; nearly all actives have a fitted effect of over 35% in size
How it was run: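 Cytotoxicity counter screen in C3RL4 cells: 6 h compound exposure with 1 uM retinol (final), viability from cellular ATP by luminescence.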

[11] = molecular target: Retinoic acid receptor RXR-alpha (Homo sapiens) (UniProt P19793); experiment: qHTS assay to identify small molecule agonists of the RXR signaling pathway (AID 1159527; calls by dose curve; note: % is set by controls: 0 for no effect and ±100 for the full control effect; nearly all actives have a fitted effect of over 35% in size)
Chain of Retinoic acid receptor RXR-alpha (Homo sapiens) (P19793 whole entry, looked up): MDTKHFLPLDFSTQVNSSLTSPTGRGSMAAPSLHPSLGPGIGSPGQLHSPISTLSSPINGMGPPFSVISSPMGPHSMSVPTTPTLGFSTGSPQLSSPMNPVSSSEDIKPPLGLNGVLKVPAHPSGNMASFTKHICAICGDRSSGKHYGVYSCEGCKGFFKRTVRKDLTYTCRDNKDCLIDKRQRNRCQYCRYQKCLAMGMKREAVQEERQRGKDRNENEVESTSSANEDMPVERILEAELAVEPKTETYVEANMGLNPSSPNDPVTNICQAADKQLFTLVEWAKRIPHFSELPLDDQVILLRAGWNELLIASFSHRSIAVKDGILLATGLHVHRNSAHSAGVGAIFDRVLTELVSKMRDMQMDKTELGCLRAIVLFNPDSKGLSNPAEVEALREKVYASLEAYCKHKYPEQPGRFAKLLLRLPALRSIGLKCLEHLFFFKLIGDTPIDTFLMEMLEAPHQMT
How it was run: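 Reporter activation is measured as beta-lactamase activity via FRET substrate cleavage (emission 460/530 nm) in HEK 293T cells expressing an RXR-alpha-driven bla construct, following 16 hr compound exposure at 37 C.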

[12] = qHTS assay to identify small molecule agonists of the retinoic acid receptor (RAR) signaling pathway (AID 1159553); note: potency is the fitted concentration of half-maximal effect
How it was run: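 Agonist activity was scored in C3RL4 cells bearing a retinoic acid response element luciferase construct. Cells were treated with compounds for 6 hr at 37 C, and luciferase signal was measured as luminescence.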

[13] = qHTS assay to identify small molecule antagonists of the estrogen related receptor (ERR) signaling pathway - cell viability counter screen (AID 1224818);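 note: series mostly up to about 46 µM; viability measured after 17.5 h of compound exposure; % is set by controls: 0 for no effect and ±100 for the full control effect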
How it was run: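 Cells carrying the ERR pathway reporter were seeded and incubated for 6 hours before compound addition. After a 17.5-hour exposure at 37 C, live-cell protease activity was measured by CellTiter-Fluor fluorescence following 30 minutes of incubation.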

[14] = qHTS assay to identify small molecule antagonists of the estrogen related receptor (ERR) signaling pathway (AID 1224819)
How it was run: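 Compounds dissolved in DMSO were pin-transferred onto ERR cells that had been plated 6 h earlier, and cells were then incubated 18 h at 37 C; signal was luciferase luminescence via One-Glo.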

[15] = qHTS assay to identify small molecule agonists of the estrogen related receptor (ERR) signaling pathway (AID 1224820); note: % is set by controls: 0 for no effect and ±100 for the full control effect
How it was run: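 ERR reporter cell line (from NTP), 2,000 cells/well, incubated 6 h before compound addition, then 18 h at 37 C. Luminescence measured 30 min after One-Glo reagent at room temperature.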

[16] = system: estrogen-related receptor alpha (ERRalpha) with PGC-1alpha coactivator, human; experiment: qHTS assay to identify small molecule antagonists of the estrogen related receptor signaling pathway with the pleiotropic PPARgamma coactivator (PGC) (AID 1224821; calls by dose curve)
How it was run: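 PGC/ERR reporter cell line, plated 6 h before compound addition, then exposed 18 h at 37 °C. Luciferase activity read by luminescence 30 min after One-Glo addition; decrease indicates antagonism.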

[17] = qHTS assay to identify small molecule antagonists of the estrogen related receptor signaling pathway with the pleiotropic PPARgamma coactivator (PGC) cell viability counter screen (AID 1224822;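 note: series mostly up to about 46 µM; viability read after 17.5 h compound exposure; % is set by controls: 0 for no effect and ±100 for the full control effect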)
How it was run: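 Seed PGC/ERR cells (2,000/well); incubate 6 h at 37 C/5% CO2; pin-transfer compounds in DMSO; incubate 17.5 h at 37 C; add CellTiter-Fluor; after 30 min read fluorescence.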

[18] = qHTS assay to identify small molecule agonists of the estrogen related receptor signaling pathway with the pleiotropic PPARgamma coactivator (PGC) (AID 1224823); note: % is set by controls: 0 for no effect and ±100 for the full control effect
How it was run: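 PGC/ERR reporter cells seeded 6 h, then exposed to compounds (23 nL in DMSO) for 18 h at 37 C. One-Glo luciferase luminescence read after 30 min at room temperature.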

[19] = qHTS assay to identify small molecule antagonists of the retinoic acid receptor (RAR) signaling pathway (AID 1159552)
How it was run: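 Overnight-plated C3RL4 reporter cells get compound, then retinol to 1 uM final; plates sit 6 hr at 37 C, 5% CO2. A luciferase reagent is added and light output recorded after 30 min at room temperature.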

CN1[C@@H]2CC[C@H]1CC(OC(=O)C(O)c1ccccc1)C2 (some centres undefined)
inactive: outcome [1] | outcome [2] | outcome [3] | outcome [4] | outcome [5] | Potency [6] | outcome [7] | outcome [8] | Potency [9] | outcome [10]

CCCCN1C=CN(C)C1
inactive: outcome [2] | outcome [3] | outcome [4] | activity, negative = cytotoxicity [5] 1.65% [at 19 µM] | activity change, negative = inhibition [6] 11.4% [at 19 µM] | viability change, negative = cytotoxic [7] 3.01% [at 15.8 µM] | activation [8] -8.87% [at 15.8 µM] | activation [11] 3.97% [at 15.8 µM] | activity change, negative = cytotoxicity [9] -11.3% [at 15.8 µM] | activity change, negative = cytotoxicity [10] 1.26% [at 19 µM] | Potency [12]

CCOc1c(N2CCOCC2)cnn(C)c1=O
inactive: outcome [1] | outcome [2] | outcome [3] | outcome [4] | Potency [6] | outcome [7] | outcome [8] | Potency [11] | Potency [9] | outcome [10]

CC1CCC(CO)CC1 (centres undefined)
inactive: outcome [1] | outcome [2] | outcome [3] | outcome [4] | outcome [5] | Potency [6] | outcome [7] | outcome [8] | Potency [11] | Potency [9] | outcome [10]

NC(=O)Cc1cccc2ccccc12
inactive: outcome [1] | outcome [3] | outcome [4] | Potency [6] | outcome [7] | outcome [8] | Potency [9] | outcome [10]

C[N+]1(C)[C@@H]2CC(OC(=O)[C@H](CO)c3ccccc3)C[C@H]1[C@@H]1O[C@@H]12 (some centres undefined)
inactive: outcome [1] | outcome [2] | outcome [3] | outcome [4] | outcome [5] | Potency [6] | outcome [8] | Potency [9] | outcome [10] | Potency [12]

Cc1ccc(C(=O)Nc2ccc(S(=O)(=O)O)c3cc(S(=O)(=O)O)cc(S(=O)(=O)O)c23)cc1NC(=O)c1cccc(NC(=O)Nc2cccc(C(=O)Nc3cc(C(=O)Nc4ccc(S(=O)(=O)O)c5cc(S(=O)(=O)O)cc(S(=O)(=O)O)c45)ccc3C)c2)c1
inactive: outcome [1] | outcome [2] | outcome [3] | outcome [4] | outcome [5] | Potency [6] | outcome [7] | outcome [8] | Potency [11] | Potency [9] | outcome [10] | outcome [13] | outcome [14] | outcome [15] | outcome [16] | outcome [17] | outcome [18]

CCC(=O)OCc1ccccc1
inactive: outcome [1] | outcome [2] | outcome [3] | outcome [4] | Potency [6] | outcome [7] | outcome [8] | Potency [11] | Potency [9] | outcome [10]

CCCCc1nc(Cl)c(CO)n1Cc1ccc(-c2ccccc2-c2nn[nH]n2)cc1
inactive: outcome [1] | outcome [2] | outcome [3] | outcome [4] | outcome [5] | Potency [6] | outcome [7] | outcome [8] | Potency [9] | outcome [10]

COC(=O)C1=C(C)NC(C)=C(C(=O)OC(C)C)C1c1cccc2nonc12 (centres undefined)
inactive: outcome [1] | outcome [2] | outcome [3] | outcome [4] | outcome [5] | Potency [6] | outcome [8] | Potency [11] | Potency [9] | outcome [10] | Potency [12]

CN1CCN(c2cc3c(nn2)Oc2ccccc2N3C)CC1
active: Potency [12] 5.8 µM
inactive: outcome [1] | outcome [3] | outcome [4] | activity, negative = cytotoxicity [5] 0.179% [at 19 µM] | activity change, negative = inhibition [6] 55.1% [at 19 µM] | activation [8] 0.803% [at 15.8 µM] | activity change, negative = cytotoxicity [9] 1.18% [at 15.8 µM] | activity change, negative = cytotoxicity [10] 0.0499% [at 19 µM]

Cc1ccc(-c2ccccc2C#N)cc1
inactive: outcome [1] | outcome [2] | outcome [3] | outcome [4] | outcome [5] | Potency [6] | outcome [7] | outcome [8] | Potency [11] | Potency [9] | outcome [10]

CCO[Si](OCC)(OCC)c1ccccc1
inactive: outcome [1] | outcome [2] | outcome [3] | outcome [4] | outcome [5] | Potency [6] | outcome [7] | outcome [8] | Potency [9] | outcome [10]

O=C1CCCCCCCCCCCCCCO1
inactive: outcome [1] | outcome [2] | outcome [3] | outcome [4] | outcome [5] | Potency [6] | outcome [7] | outcome [8] | Potency [11] | Potency [9] | outcome [10] | Potency [12]

CC1OC1C1CCC2(C)OC2C1 (centres undefined)
inactive: outcome [1] | outcome [2] | outcome [3] | outcome [4] | outcome [5] | Potency [6] | outcome [8] | Potency [11] | Potency [9] | outcome [10]

CCN[C@H]1C[C@H](C)S(=O)(=O)c2sc(S(N)(=O)=O)cc21
inactive: outcome [1] | outcome [2] | outcome [3] | outcome [4] | outcome [5] | Potency [6] | outcome [7] | outcome [8] | Potency [11] | Potency [9] | outcome [10]

Nc1ccn([C@@H]2O[C@H](CO)[C@@H](O)C2O)c(=O)n1 (some centres undefined)
active: Potency [6] 7.7 µM
inactive: outcome [1] | outcome [2] | outcome [3] | outcome [4] | outcome [7] | outcome [8] | Potency [11] | Potency [9] | outcome [10] | Potency [12]

CCCCOCCOC(=O)COc1cc(Cl)c(Cl)cc1Cl
inactive: outcome [1] | outcome [2] | outcome [3] | outcome [4] | outcome [5] | Potency [6] | outcome [7] | outcome [8] | Potency [11] | Potency [9] | outcome [10] | Potency [19]

Cc1nc2ccc(CN(C)c3ccc(C(=O)N[C@@H](CCC(=O)O)C(=O)O)s3)cc2c(=O)[nH]1
inactive: outcome [1] | outcome [2] | outcome [3] | outcome [4] | outcome [5] | Potency [6] | outcome [8] | Potency [11] | Potency [9] | outcome [10]
